This is a sample that favours compounds with a hit; in the whole collection about 11% have one here.
AMA1 RON2 block – AMA1-RON2 (P. falciparum) interaction inhibition. AlphaScreen AMA1-biotinylated RON2 peptide binding. Potency, µM (titrated, usually from 58.2 µM), inactives show at the highest dose activity change, negative = inhibition, usual class: inhibitors. 360,000 compounds, 0.2% hits;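 note: 0% = vehicle wells and -100% = peptide control; nearly all actives have a fitted effect of over 45% in size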
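AMA1 (3D7) with his tag at 25 nM final met compounds first, then biotinylated RON2 peptide at 25 nM; detection used donor plus acceptor beads, 10 µg/mL apiece, read by AlphaScreen after 30 min at room temperature.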
Pf growth 48h – inhibits P. falciparum growth in the first generation, 48 h. P. falciparum luciferase growth in erythrocytes, 48 h. Potency, µM (doses to about 28.7 µM), for inactives: at the highest dose activity change, negative = inhibition, actives largely listed as inhibitors. 310,000 compounds, 5.9% hits. AID 504832
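Firefly luciferase activity from engineered P. falciparum reports growth; inhibitors lower the luminescent signal. Cultures contained 2% hematocrit erythrocytes at 0.1% final parasitemia.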
Pf growth 96h – P. falciparum growth inhibition at 96 hour, primary screen for plastid delayed-death inhibitors; Potency, µM (top dose mostly 28.7 µM), for the others: at the top dose activity change, negative = inhibition, hits mostly inhibitors; 320,000 compounds, 6.9% hits; P. falciparum luciferase reporter growth, 96 h
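Parasite growth measured via integrated firefly luciferase reporter in P. falciparum. Infected erythrocytes at 2% hematocrit, 0.05% parasitemia final were treated 96 hours at 37 C under 5% CO2, and luminescence was read.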
HCV inh – blocks hepatitis C virus; 340,000 compounds, 3.4% hits; Potency, µM (doses to about 41.8 µM), for inactives: at the top dose activity change, negative = inhibition, actives largely listed as inhibitors; Huh7.5.1 HCVcc-Cre infection, luciferase reporter, 44 h; AID 651820
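A cell-based infection assay in which seeded cells (1,000 per well) receive test compound after 4 h, are inoculated with HCVcc-Cre at approximately 0.5 moi, and are incubated 44 h before luminescence detection.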
Active calls of the source: *; ? = inconclusive; . = not tested or not shown; [ ] = another dose, or the depositor's remark. Calls come from the whole dose curve; as a rule, active = well fitted curve in the direction sought with a large enough effect; inconclusive = small, poorly fitted or top-dose-only effect, or another doubt; inactive = no such curve, though single readings can be large; an effect the other way counts as inactive or inconclusive. Unless noted, % is set by controls: 0 for no effect and ±100 for the full control effect; potency is the fitted concentration of half-maximal effect.

SMILES | AMA1 RON2 block | Pf growth 48h | Pf growth 96h | HCV inh
CC(C)NC(=S)N=Nc1c(O)[nH]c2ccc(C(C)C)cc12 | 66% | 8.3µM* | ? | ?
COCC(=O)N/N=C\c1ccc(OC/C=C/c2ccccc2)c(OC)c1 | 43% | 4.7µM* | -3% | -16%
Cc1cc(/C([O-])=C(/C(=S)Nc2ccc(F)cc2)[n+]2ccccc2)c(C)n1Cc1ccccc1Cl | 16% | ? | 9.3µM* | ?
COc1cccc(CN(C)C(=O)C(CCSC)NS(=O)(=O)c2ccc3c(c2)OCCO3)c1OC (stereo not given) | 0% | 12µM* | ? | ?
Cc1ccccc1N1CCN(C2CCCN(C(=O)c3cn4cccc(C)c4n3)C2)CC1 (stereo not given) | -11% | ? | ? | 11µM*
CC(=O)c1cccc(NC(=O)CSc2ccc(-c3ccco3)nn2)c1 | -13% | -10% | -23% | ?
CCOC(=O)N1CCN(C(=O)c2cc(COc3cccc(C(C)=O)c3)on2)CC1 | -9% | -9% | -10% | 17%
CCOC(=O)C1=C(N)OC2=C(C(=O)CCC2)C12C(=O)N(CC(N)=O)c1ccccc12 (stereo not given) | -2% | 43% | 6.6µM* | -14%
COc1ccc(OC)c(Nc2cc(C)nc3ccccc23)c1 | -16% | ? | ? | ?
Cc1cc(C)cc(-n2ncc3c2CCCC3NC(=O)CCN2Cc3ccccc3C2=O)c1 (stereo not given) | 13% | -18% | -29% | ?
CC(=O)Nc1sc2c(c1-c1nc3ccccc3s1)CCN(C(C)C)C2 | 4% | 3.7µM* | 4.1µM* | 8.9µM*
COC(=O)c1ccccc1NC(=O)Cn1nnc(-c2ccc(OC)cc2)n1 | -1% | -18% | 0.59µM* | ?
CCc1nnc(NC(=O)CSc2nc(-c3ccccc3)cc(-c3ccc(F)cc3)c2C#N)s1 | 70% | 28% | 100% | ?
CC1(C)Cc2nc3sc4c(SCC(=O)NCc5ccco5)ncnc4c3cc2CO1 | -9% | 74% | . | 14µM*
Cc1ccc([C@@H]2CC=C(C(=O)O)[C@H](c3ccccc3)N2S(=O)(=O)c2ccccc2C)cc1 | -8% | . | . | 0%
O=c1[nH]c(CN(CCO)CCO)nc2c1C1(CCCCC1)Cc1ccccc1-2 | 142% | -12% | 42% | 3%
COc1ccc(-n2nc(C(=O)NCC(=O)Nc3cc(OC)c(OC)c(OC)c3)c3ccccc3c2=O)cc1OC | -8% | ? | ? | -9%
COc1ccccc1C1CC(c2ccc(Cl)cc2)Nc2ncnn21 (stereo not given) | -3% | 13µM* | -1% | 9%
CCS(=O)(=O)N1CCC(C(=O)NCCC2=CCCCC2)CC1 | 2% | ? | ? | 22%
c1ccc(COc2cccc(-c3cc4nc(NCCCn5ccnc5)ccn4n3)c2)cc1 | -3% | . | . | .
CCCC(=O)Nc1cc(C(=O)O)ccc1S(=O)(=O)c1ccc(Cl)cc1 | 10% | 3% | ? | 27%
Cc1ccc(NC(=O)c2ncn(CCCN3CCN(Cc4cccc5ccccc45)CC3)n2)cc1C | -12% | . | . | ?
CCOc1ccccc1C(=O)Nc1cccc(-c2ccc(N3CCOCC3)nn2)c1 | -16% | ? | 9.3µM* | ?
C=CCn1c(O)c(C(C)=NC2CCN(Cc3ccccc3)CC2)c(=O)[nH]c1=O | -6% | 0% | -14% | 12%
CCOC(=O)c1c(-c2ccc(C)o2)csc1NC(=S)NC(=O)c1ccccc1Br | 16% | 13µM* | 7.4µM* | ?
SMILES | AMA1 RON2 block | Pf growth 48h | Pf growth 96h | HCV inh
O=C(Nc1cccc(C(F)(F)F)c1)c1cccnc1 | -8% | 22% | . | -4%
CCOC(=O)C1(C(=O)OCC)NC(=O)CC1CC(C)C (stereo not given) | 16% | . | . | -7%
CC(C)=CCN1CCN(Cc2ccc(Sc3nncn3C)o2)CC1CCO (stereo not given) | 8% | 18% | 21% | 0%
O=C(NNC(=O)C12CC3CC(CC(C3)C1)C2)c1cnccn1 | 11% | ? | ? | -18%
C#CCOCCOCCOCCNc1nc(N2CCN(C(=O)CCCCCCCCCCNC(=O)[C@H]([C@@H](C)CC)n3cc(CCCCN=C(N)N)nn3)CC2)nc(N2CCN(C(=O)CCCCCCCCCCNC(=O)[C@H](CCCCN)n3cc(C[C@@H](C)CC)nn3)CC2)n1 | . | 9.3µM* | 5.2µM* | ?
CCN1C(=O)[C@@H]2[C@@H](c3ccc(-c4ccc(OC)cc4)cc3)N3CCC[C@@]3(C(=O)OC)[C@@H]2C1=O | -28% | 9.3µM* | 12µM* | ?
COc1ccc(-n2c(SC(C)C(=O)Nc3ncc(Cl)cc3Cl)nc3ccccc32)cc1 (stereo not given) | -7% | 10µM* | ? | ?
COc1ccc(OC)c2c1sc(=NC(=O)C(C)(C)C)n2C | -7% | . | 5% | 10µM*
Cc1ccc(S(=O)(=O)NC(C)CCc2ccccc2)cc1C(N)=O (stereo not given) | 1% | 8% | ? | ?
CCN(CCn1cccn1)C(=O)c1cc(COc2cc(C)ccc2C)on1 | 0% | -6% | ? | .
O=C(NCc1ccccc1)c1ccc(CN2CCC(Cc3ccccc3)CC2)cc1 | -11% | 13µM* | -4% | 10µM*
O=S(=O)(c1ccccc1)N1N=C(c2cccs2)CC1c1cccc(O)c1 (stereo not given) | 0% | -8% | ? | 5%
O=C1N/C(=N\N=C\c2ccc3ncccc3c2)SC1Cc1ccc(SC(F)F)cc1 (stereo not given) | 8% | 15% | . | 0%
COc1cccc(-n2cnc3scc(-c4cccs4)c3c2=O)c1 | 3% | -25% | . | 11µM*
O=C(Cc1cccc(F)c1)N1CCCC(CO)(Cc2ccc(F)cc2F)C1 (stereo not given) | -10% | -2% | -4% | 0%
COc1cc2c(cc1OC)C1=NC(=O)CN1C(SCc1ccccc1)=N2 | -5% | 10µM* | . | ?
CCc1nc2ccc(C(=O)Nc3cc(-c4ccccc4)ccc3OC)cn2c1N(C)C(=O)c1cccc(OC)c1 | -7% | . | . | .
O=C(Nc1ccccc1)/C(=C1\CCCN1)[N+](=O)[O-] | 5% | 41% | 51% | 11%
O=C(Nc1cccc(S(=O)(=O)c2cccc(NC(=O)C3CC3)c2)c1)C1CC1 | 5% | ? | 11% | 5.6µM*
CCN(CC(=O)Nc1c(F)cccc1F)C(=O)C1CCN(S(=O)(=O)c2ccccc2C(=O)OC)CC1 | 71% | . | . | 4%
CC1(C)NC(=O)N(CC(=O)N2CCCC(C(F)(F)F)C2)C1=O (stereo not given) | 2% | ? | 21% | 23%
CCOc1ccccc1NS(=O)(=O)N(C)C | 2% | . | 13µM* | 23%
O=C(CC1CC2CCC1C2)N1CCN(S(=O)(=O)c2ccc(C(F)(F)F)cc2)CC1 (stereo not given) | -7% | . | . | .
COc1ccc(-c2cc(C)no2)cc1S(=O)(=O)NCCCN1CCCCCC1 | 8% | ? | 21% | -27%
CCN1C(=O)[C@H]2[C@@H](c3ccc(-c4ccc(OC)cc4)cc3)N3CCCC[C@@]3(C(=O)OC)[C@H]2C1=O | -13% | 15µM* | ? | ?
CC[C@@]1(O)C(=O)OCc2c1cc1n(c2=O)Cc2cc3c(CN(C)C)c(O)ccc3nc2-1 | ? | 8.5µM* | 11µM* | ?
COc1ccc(O)c(C(=O)c2cc(C#N)c(=O)n(-c3c(C)n(C)n(-c4ccccc4)c3=O)c2)c1 | -23% | ? | 9.3µM* | 16%

High-throughput results deposited in PubChem BioAssay by National Center for Advancing Translational Sciences (NCATS).
